Compound activity from PubChem.
HP1b binding inh: inhibitors of HP1-beta chromodomain binding to methylated histone tails; Potency, µM (highest dose often 114 µM), inactives show at the top dose activity change, negative = inhibition, usual class: inhibitors; AlphaScreen HP1-beta / biotin-H3K9me3 peptide binding; P83916; actives 0.56% (n = 390,000); note: nearly all actives have a fitted effect of over 70% in size
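HP1-beta protein (50 nM final) preincubated 30 min at room temperature with biotinylated H3(1-18)K9me3 peptide (50 nM) in PBS pH 7.4, 0.01% Tween-20, then compound added for 30 min. AlphaScreen streptavidin donor/nickel chelate acceptor beads (10 ug/mL final), 30 min dark, luminescence read.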
JMJD2A Tudor: inhibitors of human JMJD2A Tudor domain; O75164; AlphaScreen JMJD2A-Tudor / H3K4me3 peptide binding; Potency, µM (top dose mostly 114 µM), for the others: top-dose activity change, negative = inhibition, hits mostly inhibitors; actives 4.4% (n = 390,000); note: % is set by controls: 0 for no effect and ±100 for the full control effect; nearly all actives have a fitted effect of over 50% in size
BAZ2B block: blocks human BAZ2B; actives 4.4% (n = 360,000); Q9UIF8; AlphaScreen BAZ2B-H3K14Ac peptide displacement; AID 504333; Potency, µM (top dose mostly 114 µM), for the others: top-dose activity change, negative = inhibition, most hits filed as inhibitors; note: % is set by controls: 0 for no effect and ±100 for the full control effect; nearly all actives have a fitted effect of over 60% in size
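Protein-peptide AlphaScreen: BAZ2B 50 nM, b-H3K14Ac 50 nM, 1x PBS pH 7.4 + 0.01% Tween-20. Preincubation 30 min RT; cpd 30 min RT (top 110 uM); beads 20 min RT, light-protected.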
G9a block: blocks human histone lysine methyltransferase G9a; Q96KQ7; G9a H3K9 monomethylation, AlphaScreen, 2 h; Potency, µM (doses to about 102 µM), without a hit: at the top dose activity, negative = inhibition, hits mostly inhibitors; actives 8.8% (n = 350,000); AID 504332; note: % is set by controls: 0 for no effect and ±100 for the full control effect; nearly all actives have a fitted effect of over 75% in size
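Enzyme 20 nM + cpd, 15 min RT; add b-H3K9 pep 500 nM / SAM 20 uM; 2 h RT; anti-H3K9me1 Ab 0.5 ug/mL + SA donor / anti-rabbit acceptor beads 20 ug/mL each, 10 min; AlphaScreen read.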
Sfp PPTase inh: blocks B. subtilis Sfp PPTase activity; Biochemical Sfp PPTase activity, qHTS; actives 3.5% (n = 310,000); Potency, µM, without a hit: largest response in the series, negative = inhibition, most hits filed as inhibitors; Q9F4F7; AID 1490;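 note: the enzyme is Sfp with the accession as filed and its product quenches rhodamine fluorescence; 0% = enzyme reaction without inhibitor and -100% = no enzyme wells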
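After 15 min at room temperature with compound, 15 nM Sfp received 5 uM rhodamine-CoA plus 12.5 uM BHQ-2-ybbR (50 mM Hepes pH 7.6, 10 mM MgCl2). Rate came from the fluorescence difference over 30 min, ex 525/em 598 nm.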
* = called active by the depositor; ? = inconclusive; . = no result given; [ ] = dose if it differs, or a comment. In the library only some 12% were active in any assay of this set; here they are far more common. Calls come from the whole dose curve; as a rule, active = well fitted curve in the direction sought with a large enough effect; inconclusive = small, poorly fitted or top-dose-only effect, or another doubt; inactive = no such curve, though single readings can be large; an effect the other way counts as inactive or inconclusive. Potency is the fitted concentration of half-maximal effect.

SMILES | HP1b binding inh | JMJD2A Tudor | BAZ2B block | G9a block | Sfp PPTase inh
COc1ccc(/C=N/n2cnn(Cc3ccccc3Cl)c2=S)cc1 | ? | -4% | -34% | 28µM* | 25µM*
COc1cccc(NC(=O)CSc2nc(-c3ccccc3Cl)nc3c2Cc2c(CO)cnc(C)c2O3)c1 | 35% | 5% | -2% | -5%[59 µM] | .
Cc1ccc(CNC(=O)CCS(=O)(=O)c2ccc(Br)s2)o1 | -24% | -21% | 2% | ? | 40µM*
COC(=O)C1=C(C)N(c2ccc(OC)c(OC)c2)C(=O)/C1=C\c1cccs1 | 17% | -27% | -34% | ? | -5%
CCOc1ccc(Nc2nc(N)nc(CN3CCN(c4ccccc4F)CC3)n2)cc1 | 11% | ? | 56µM* | ? | 5%
CS(=O)(=O)N1CCN(c2ccccc2NC(=O)CSc2nnc(-c3ccco3)o2)CC1 | 35% | -14% | -8% | 5% | -4%
O=C(COC(=O)c1ccc(NS(=O)(=O)c2cccs2)cc1)NCc1ccco1 | -21% | -29%[11.4 µM] | 32µM* | ? | 35µM*
COc1ccc(CCNC(=O)Cc2c(C)c3c(cc(C)c4c(C)c(C)oc43)oc2=O)cc1OC | 29% | ? | -8% | -2%[59 µM] | .
CCCCOc1ccc(C2=NC(c3cccs3)=Nc3ccc(OC)cc3N2)cc1 | -23% | 40µM* | ? | ? | .
Cn1c(SCC(=O)NC2CCCC2)nc2c(c1=O)SCC2 | 33% | -19% | -14% | 12% | -4%
Cc1ccc(NC(=S)Nc2cccc(S(=O)(=O)Nc3c(C)n(C)n(-c4ccccc4)c3=O)c2)cc1 | -3% | -21% | -19% | 45µM* | -30%
COc1ccc(NCC(=O)Nc2ccc(C#N)cc2)cc1Cl | 19% | -26% | ? | ? | 3%
O=C(NCCCC(=O)N1CCOCC1)c1cccnc1 | 31% | 9% | 8% | 33% | 10%
CC(=O)Nc1ccc(NC(=O)C2CCCCN2S(=O)(=O)c2ccc(C(C)(C)C)cc2)cc1 (centres undefined) | 14% | -24% | -7% | 14% | -12%
CC(/C=C/c1ccc(OCc2ccccc2)cc1)=N\O | 6% | 4% | 6% | 9%[59 µM] | 2%
CCNc1ccc(C(=O)OCC)cc1NC(=O)c1cccc(N(C)C)c1 | -18% | ? | ? | 50µM* | 10%
COc1ccc(N(CC(=O)NC2CCCCC2)C(=O)CCC(=O)Nc2nc(C)cs2)cc1OC | 21% | ? | 5% | 21%[59 µM] | 14%
O=C1CC(c2ccco2)CC(O)=C1C=Nc1cc(Cl)ccc1O (centres undefined) | ? | 79µM* | 45µM* | ? | -24%
CCN(CC)c1ccc(S(=O)(=O)N2CCCCC2)cc1NC(=O)C1CSC2(C)CCC(=O)N12 (centres undefined) | 16% | -25% | -15% | 4%[59 µM] | .
COc1ccc(-c2ccc(CCC(=O)O)n2-c2ccc(Cl)cc2C)cc1 | 2% | ? | ? | ? | .
COc1ccc(C2C(C#N)=C(N)Oc3n[nH]c(C)c32)cc1CSc1ccccn1 (centres undefined) | -11% | -17%[11.4 µM] | -12% | 6%[12.7 µM] | -6%
CCCCOCCCNCc1cccn1CCN1CCOCC1 | -24% | 7.9µM* | -36% | ? | 2%
Cc1ccc(N2CCN(CC3CC=CCC3)CC2)cc1 (centres undefined) | ? | ? | ? | -12%[59 µM] | -2%
CC(=O)Nc1cccc(NC(=O)CCc2ccccc2)c1 | 5% | -9% | -31% | ? | 5%
C/C(=N\Nc1nc2c(s1)CCCC2)c1ccccc1 | ? | ? | 45µM* | ? | ?
SMILES | HP1b binding inh | JMJD2A Tudor | BAZ2B block | G9a block | Sfp PPTase inh
O=C(O)CCc1nn2cnc3sc4c(c3c2nc1=O)CCCC4 | 7% | -22% | -3% | -9%[12.7 µM] | ?
CC1CCc2cc(F)ccc2N1C(=O)c1cc2nc(-c3ccco3)cc(C(F)(F)F)n2n1 (centres undefined) | 26% | 2% | 3% | 50µM* | -9%
CCc1ccc(NC(=O)c2sc3nc4n(c(=O)c3c2C)CCC4)cc1 | 21%[57 µM] | -16% | -17% | 80% | -4%
CN(c1ccccc1)S(=O)(=O)c1cccc(C(=O)Nc2ncn[nH]2)c1 | 47% | ? | ? | 24% | 2%
CN(CC(=O)Nc1c(Cl)cccc1Cl)C(=O)Cc1ccc2c(c1)CCC2 | ? | -6% | 5% | 3.5µM* | .
CCNC(=O)Cn1cc(C(F)(F)F)cc(Cl)c1=O | 62% | 1%[11.4 µM] | 1% | 21%[59 µM] | 15%
NNC(=S)NCc1cccnc1 | 10% | ? | 0% | 1.4µM* | 63µM*
